# The campaign covered roughly 16,000 compounds. About 5,800 (36%) were called active. Another 23% or so got no clear call; they are omitted. This is one part of the list. A number with no mark means an inactive call. The call rests on the fitted dose curve; in most records, active means well fitted curve in the direction sought with a large enough effect; inconclusive means small, poorly fitted or top-dose-only effect, or effect the other way; inactive means no such curve, though single readings can be large or run the other way.
# Target: Cytochrome P450 2C19 (Homo sapiens) (UniProt P33261)
# Sequence (P33261 whole entry, looked up): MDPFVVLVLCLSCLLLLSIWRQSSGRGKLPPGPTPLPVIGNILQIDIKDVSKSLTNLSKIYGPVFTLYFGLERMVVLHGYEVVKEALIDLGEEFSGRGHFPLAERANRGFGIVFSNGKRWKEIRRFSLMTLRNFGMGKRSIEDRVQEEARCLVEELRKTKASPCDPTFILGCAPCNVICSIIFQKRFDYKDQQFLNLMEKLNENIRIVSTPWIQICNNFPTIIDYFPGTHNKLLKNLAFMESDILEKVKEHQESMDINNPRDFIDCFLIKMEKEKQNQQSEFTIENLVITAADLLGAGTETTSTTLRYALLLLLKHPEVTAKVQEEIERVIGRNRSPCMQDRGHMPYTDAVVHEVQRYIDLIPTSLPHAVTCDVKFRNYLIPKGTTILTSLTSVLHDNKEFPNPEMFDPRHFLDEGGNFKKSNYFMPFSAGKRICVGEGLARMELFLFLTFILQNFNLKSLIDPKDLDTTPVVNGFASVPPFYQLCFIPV
# Test: Cytochrome panel assay with activity outcomes
# Details: recombinant CYP, pro-luciferin dealkylation, luminescence, p450-cyp2c19; series mostly up to 57.1 µM; activity, negative = inhibition: at the top concentration
# On the % scale 0 is the no-effect control and ±100 the full control effect.
Compound,AC50,"activity, negative = inhibition"
CCC/C=C(\CCC)C(NS(=O)(=O)c1ccc(C(F)(F)F)cc1)c1ccc(-c2ccccc2)cc1 (centres undefined),7.94 µM (active),
CC(C)CN(CC#N)CC(C)C,,2.34% [at 11.4 µM]
O=C(O)CCC(=O)c1ccc2ccc3cccc4ccc1c2c34,,25.1% [at 11.4 µM]
O=C(O)C[C@H](Cc1ccccc1Cl)C(=O)O,,14.2% [at 11.4 µM]
Cc1cc(C)nc(NC(=O)c2cccc([N+](=O)[O-])c2C)n1,,-21.1%
Cc1ccc(/C=C/c2nnc(-c3ccc(C)cc3)o2)cc1,,-16.4%
O=c1c(-c2ccccc2)nc2cnc(N3CCOCC3)nc2n1C[C@H]1CCCO1,,-4.21%
CCn1c(SCC(=O)Nc2nc3ccc(C)cc3s2)nc2c(c1=O)SC(C)C2 (centres undefined),2.82 µM (active),
CC(C)OC(=O)c1cc2c(OC[C@@H](O)CNC(C)(C)C)cccc2[nH]1,,-10.6%
COC(=O)[C@@]1(Cc2ccccc2)[C@H]2c3cc(C(=O)N4CCCC4)n(Cc4ccsc4Br)c3C[C@H]2CN1C(=O)c1ccccc1,2.51 µM (active),
NCCC(=O)O,,20.3%
N#Cc1cccc(-c2nccc(-n3ccnc3)n2)c1,7.94 µM (active),
C=CCn1c(NCc2ccccc2)nc2ccccc21,3.16 µM (active),
CCC/C=C(\CCC)C(NP(=O)(c1ccccc1)c1ccccc1)c1ccc(-c2ccccc2)cc1 (centres undefined),7.94 µM (active),
COc1ccc(C(F)(F)F)cc1N/C=C\c1nnnn1-c1ccccc1,1.12 µM (active),
CCOC(=O)c1ccc(NC(=O)C2(c3ccc(OC)cc3)CCOCC2)cc1,2.24 µM (active),
c1ccc(NN(Cc2cnccn2)c2ccccc2)cc1,2 µM (active),
O=C(Cn1c(C(F)(F)F)nc2ccccc21)c1ccc(F)cc1,1.58 µM (active),
CS(=O)(=O)N1CCC2(CCN(C(c3ccccc3)c3ccccc3)CC2)CC1,,-10.5%
Nc1nc(-c2ccc3ccccc3c2)cc(-c2cc(-c3ccc4ccccc4c3)nc(N)n2)n1,,10.1% [at 11.4 µM]
Cc1cccc(C)c1NC(=O)C(c1ccc(Cl)cc1Cl)N1CCCCC1 (centres undefined),15.8 µM (active),
CC(C)COCC1CC2(CC(C)(c3csc(N)n3)OC2=O)C(=O)O1 (centres undefined),15.8 µM (active),
O=C(NNS(=O)(=O)c1ccccc1)c1cccnc1,,9.95% [at 11.4 µM]
Cc1cc(C)n2nc(-c3sccc3-n3cccc3)cc2n1,7.08 µM (active),
Cc1nn2c3c(cnc2c1-c1ccccc1)C(=O)CC(c1ccccc1)C3 (centres undefined),7.08 µM (active),

Compound,AC50,"activity, negative = inhibition"
CCn1c(/C=C2/C(=O)N(C)c3ccccc32)nc2ccccc2c1=O,15.8 µM (active),
C[C@@H](C1=C(CCN(C)C)Cc2ccccc21)c1ccccn1,2.51 µM (active),
Cc1noc(NS(=O)(=O)c2ccc(NC(=O)c3ccc(Br)o3)cc2)c1C,,-25.5%
CCOC(=O)C1C(=O)C=C(/C=C/c2ccccc2)CC1c1ccc(Cl)cc1 (centres undefined),8.91 µM (active),
COCCNC(=O)COc1ccc(OCCNC[C@@H](O)COc2ccccc2)cc1,,-29.3%
COc1ccc(NC(=O)N2CCC3(CC2)CCN(C(=O)c2ccco2)CC3)cc1,,-11%
O=C(c1cc(C(F)(F)F)cc(C(F)(F)F)c1)N1CCC[C@@]2(CCN(c3ccccn3)C2)C1,,-29.6%
O=C(c1cc2sccc2n1Cc1ccccc1)N1CCN(c2nc3ccccc3s2)CC1,2.24 µM (active),
CCNc1ncc2nc(-c3cccs3)c(=O)n(Cc3cccc(OC)c3)c2n1,,-27.9%
O=[N+]([O-])c1nccn1C[C@H](O)CN1CCCCC1,,22.6% [at 11.4 µM]
O=C1C(Cc2ccccc2)NC(=S)N1c1ccccc1 (centres undefined),3.16 µM (active),
CO[C@H]1COC(=O)C/C=C\[C@H](C)[C@@H](OC)COC(=O)[C@@H](C)COC(=O)C/C=C\[C@@H]1C,,-29.5% [at 11.4 µM]
O=C(O)c1cc(S(=O)(=O)NCC2CCCO2)ccc1Cl (centres undefined),,8.86%
COC(=O)[C@@]1(Cc2ccccc2)[C@H]2c3cc(C(=O)N4CCCC4)n(Cc4cccc5ccccc45)c3C[C@H]2CN1C(=O)c1ccccc1,2.51 µM (active),
Cn1nnnc1SCc1ccccc1[N+](=O)[O-],25.1 µM (active),
CC(Oc1ccc(Cl)cc1Cl)C(=O)/C=C/N(C)C (centres undefined),2.82 µM (active),
COc1ccc2[nH]cc(CCNc3ccnc(-c4ccc5c(c4)OCO5)n3)c2c1,0.631 µM (active),
Cc1cccc(CNc2nc(-c3cccc(NS(C)(=O)=O)c3)nc3ccccc23)c1,2.51 µM (active),
Cc1ccc(C)c(-n2c(Cc3cc(=O)[nH]c(=O)[nH]3)nnc2SCC(=O)NCC2CCCO2)c1 (centres undefined),,-5.1%
COc1ccccc1N1CCN(CCN(C(=O)C2CCCCC2)c2ccccn2)CC1,,-20.8%
CCC(c1nnnn1CC1CCCO1)N(CCN1CCOCC1)Cc1cc2cc(C)ccc2[nH]c1=O (centres undefined),,1.58%
Cn1cccc1C(=O)N1CCC2(CC1)CN(C(=O)Nc1ccccc1)C2,inactive,
CCCCCCN(CCCCCC)C(=O)Cc1c(-c2ccc(F)cc2)[nH]c2ccccc12,3.98 µM (active),
CC(C)NC(=O)N1CCCC2(CCN(C(=O)c3csnn3)CC2)C1,,-6.67%
